Drawing on PubChem BioAssay (Tox21), this text covers Potency and activity change for 13 compounds.

Several values for one entry are separate records, joined by “and”; a condition that tells them apart may be missing. Equal entries are not always repeated. The source holds several records for some structures; these can differ, active in one and inactive in another. Activity calls are given as the source filed them. Unless noted, the call rests on the fitted dose curve; in most records, active means well fitted curve in the direction sought with a large enough effect in the repeat runs; inconclusive means weak or mixed curves; inactive means no such curve, though single readings can be large; an effect the other way counts as inactive or inconclusive.

Experiment [1] is described as follows: qHTS assay to identify small molecule antagonists of the glucocorticoid receptor (GR) signaling pathway - cell viability counter screen (AID 720693). Further: nearly all actives have a fitted effect of over 55% in size. Further: potency means the concentration at half of the fitted maximal effect. On the technique in general: In qHTS, concentration-response curves come from the screen itself.
Experiment [2] in a line: qHTS assay for identifying genotoxic compounds that show differential cytotoxicity against isogenic chicken DT40 cell lines with known DNA damage response pathways - wild type cell line (AID 743012). Further: nearly all actives have a fitted effect of over 60% in size. Further: potency means the concentration at half of the fitted maximal effect. The essentials:
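Wild-type DT40 cells (300/well) exposed to compounds for 40 hours at 37 C/5% CO2. Viability read by CellTiter-Glo luminescence after 30 min at room temperature.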

Experiment [3] can be described thus: qHTS assay for identifying genotoxic compounds that show differential cytotoxicity against isogenic chicken DT40 cell lines with known DNA damage response pathways - Rev3 mutant cell line (AID 743014). Further: nearly all actives have a fitted effect of over 55% in size. Further: potency means the concentration at half of the fitted maximal effect.
Experiment [4] in a line: qHTS assay for identifying genotoxic compounds that show differential cytotoxicity against isogenic chicken DT40 cell lines with known DNA damage response pathways - Rad54/Ku70 mutant cell line (AID 743015). Further: nearly all actives have a fitted effect of over 60% in size. Further: potency means the concentration at half of the fitted maximal effect.
Experiment [5] can be described thus: qHTS assay to identify small molecule antagonists of the androgen receptor (AR) signaling pathway - cell viability counter screen (AID 743033; further: nearly all actives have a fitted effect of over 45% in size; further: potency means the concentration at half of the fitted maximal effect).
A short description of experiment [6]: qHTS assay to identify small molecule antagonists of the androgen receptor (AR) signaling pathway using the MDA cell line - cell viability counter screen (AID 743041; further: nearly all actives have a fitted effect of over 45% in size). The essentials: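 MDA-kb2 AR-luc cells (MMTV-luciferase, AR/GR responsive) treated with compounds plus R1881 agonist for 16 h at 37C. CellTiter-Fluor added at 15.5 h; fluorescence read after 30 min in the same wells.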

Experiment [7] can be described thus: qHTS assay to identify small molecule antagonists of the thyroid receptor (TR) signaling pathway - cell viability counter screen (AID 743064). Further: nearly all actives have a fitted effect of over 50% in size. Further: potency means the concentration at half of the fitted maximal effect. The essentials: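 GH3.TRE-Luc rat pituitary cells carrying a TRE-luciferase reporter were treated with compound plus 1 nM T3 (final) for 23.5 h at 37 °C. Viability was then read in the same wells by CellTiter-Fluor fluorescence after a further 30 min.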

For experiment [8], the target named is Estrogen receptor (Homo sapiens) (UniProt P03372). Kind of experiment: qHTS assay to identify small molecule antagonists of the estrogen receptor alpha (ER-alpha) signaling pathway (AID 743069; active means well fitted curve in the direction sought with a large enough effect in the signal ratio in the repeat runs, not every such curve was filed as active; inconclusive means weak or mixed curves, or effect the other way; inactive means no such curve, though single readings can be large or run the other way; the % refers to the signal ratio). The gist of the method:
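HEK293 ER-alpha-UAS-bla GripTite cells, held overnight in 2% charcoal-stripped FBS, 5,000 cells/well, preincubated 4 h, then compound plus 17beta-estradiol for 18 h at 37C. Beta-lactamase read by LiveBLAzer B/G FRET substrate, 2 h at room temperature.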

A short description of experiment [9]: qHTS assay to identify small molecule antagonists of the estrogen receptor alpha (ER-alpha) signaling pathway - cell viability counter screen (AID 743074; calls by dose curve;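 further: HEK293 cells carrying ER-alpha-UAS-bla reporter stimulated with 17beta-estradiol; nearly all actives have a fitted effect of over 45% in size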; further: potency means the concentration at half of the fitted maximal effect).
Experiment [10] deals with Estrogen receptor (Homo sapiens) (UniProt P03372). Kind of experiment: qHTS assay to identify small molecule agonists of the estrogen receptor alpha (ER-alpha) signaling pathway (AID 743075; calls by dose curve; further: potency means the concentration at half of the fitted maximal effect).
Chain of Estrogen receptor (Homo sapiens) (P03372 whole entry, looked up): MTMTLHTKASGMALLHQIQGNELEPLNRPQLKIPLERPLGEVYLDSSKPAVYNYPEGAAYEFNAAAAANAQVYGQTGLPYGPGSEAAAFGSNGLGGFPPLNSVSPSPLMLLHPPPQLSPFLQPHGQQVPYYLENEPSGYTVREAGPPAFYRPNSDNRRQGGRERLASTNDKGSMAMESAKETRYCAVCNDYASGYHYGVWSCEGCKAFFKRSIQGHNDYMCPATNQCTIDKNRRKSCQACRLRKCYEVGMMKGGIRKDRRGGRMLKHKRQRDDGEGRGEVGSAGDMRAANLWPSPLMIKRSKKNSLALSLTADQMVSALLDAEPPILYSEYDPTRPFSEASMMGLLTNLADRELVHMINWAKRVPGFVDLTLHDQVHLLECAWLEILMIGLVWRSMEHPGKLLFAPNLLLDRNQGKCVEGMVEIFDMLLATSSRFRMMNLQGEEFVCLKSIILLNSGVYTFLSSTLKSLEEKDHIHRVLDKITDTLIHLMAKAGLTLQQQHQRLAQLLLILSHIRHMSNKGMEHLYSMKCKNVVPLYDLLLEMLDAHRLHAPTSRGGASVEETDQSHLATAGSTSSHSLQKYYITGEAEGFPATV
For experiment [11] the target is unchanged. Kind of experiment: qHTS assay to identify small molecule agonists of the estrogen receptor alpha (ER-alpha) signaling pathway using the BG1 cell line (AID 743079). Further: nearly all actives have a fitted effect of over 20% in size. Further: potency means the concentration at half of the fitted maximal effect. The following applies: BG1Luc4E2 cells, ERE-luciferase agonist, 22 h; activation: at 70.3 µM (top of the series) unless noted.
The nature of experiment [12]: qHTS assay to identify small molecule antagonists of the estrogen receptor alpha (ER-alpha) signaling pathway using the BG1 cell line (AID 743080; calls by dose curve;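 further: BG1 cells stimulated with 17beta-estradiol alongside compound; nearly all actives have a fitted effect of over 25% in size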; further: potency means the concentration at half of the fitted maximal effect). The gist of the method:
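BG1-Luc-4E2 cells (endogenous full-length ER-alpha, stable 4×ERE-luciferase) were starved 5 days in phenol-red-free medium with 10% charcoal-stripped FBS, plated 24 h, then given compound plus 17beta-estradiol for 21.5 h at 37 C; ONE-Glo luminescence read after 30 min.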

The nature of experiment [13]: qHTS assay to identify small molecule antagonists of the estrogen receptor alpha (ER-alpha) signaling pathway using the BG1 cell line - cell viability counter screen (AID 743081).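 Further: compound given together with 17beta-estradiol as the ER stimulus; nearly all actives have a fitted effect of over 45% in size.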 Further: potency means the concentration at half of the fitted maximal effect.
The next experiment deals with Aromatase (Homo sapiens) (UniProt P11511). Description: qHTS assay to identify aromatase inhibitors (AID 743083). Further: nearly all actives have a fitted effect of over 55% in size. Further: potency means the concentration at half of the fitted maximal effect.
Chain of Aromatase (Homo sapiens) (P11511 whole entry, looked up): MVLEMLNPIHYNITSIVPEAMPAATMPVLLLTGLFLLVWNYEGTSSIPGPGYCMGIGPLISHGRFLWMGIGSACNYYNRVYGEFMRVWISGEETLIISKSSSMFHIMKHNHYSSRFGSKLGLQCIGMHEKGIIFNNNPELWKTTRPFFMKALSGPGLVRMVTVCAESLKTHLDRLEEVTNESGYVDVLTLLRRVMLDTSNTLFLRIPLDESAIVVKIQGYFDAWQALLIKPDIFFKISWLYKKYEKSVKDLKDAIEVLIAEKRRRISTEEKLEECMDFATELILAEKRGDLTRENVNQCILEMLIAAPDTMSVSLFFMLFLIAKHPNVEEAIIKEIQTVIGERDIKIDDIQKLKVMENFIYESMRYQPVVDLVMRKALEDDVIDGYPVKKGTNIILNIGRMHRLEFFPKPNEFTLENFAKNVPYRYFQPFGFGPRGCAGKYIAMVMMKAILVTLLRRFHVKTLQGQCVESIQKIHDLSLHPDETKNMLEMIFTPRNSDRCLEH
The target of experiment [14] is Androgen receptor (Homo sapiens) (UniProt P10275). Kind of experiment: qHTS assay to identify small molecule antagonists of the androgen receptor (AR) signaling pathway (AID 743035; active means well fitted inhibition curve with a large enough effect in the signal ratio in the repeat runs, not every such curve was filed as active; inconclusive means weak or mixed curves, or effect the other way; inactive means no such curve, though single readings can be large or run the other way; the % refers to the signal ratio). The essentials:
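HEK293 cells stably carrying UAS-beta-lactamase reporter, 2,000/well, given compounds plus R1881 agonist and incubated 16 h at 37C. LiveBLAzer B/G FRET substrate then added for 2 h at room temperature before fluorescence reading.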

Experiment [15] shares this target. Kind of experiment: qHTS assay to identify small molecule agonists of the androgen receptor (AR) signaling pathway using the MDA cell line (AID 743040; further: nearly all actives have a fitted effect of over 20% in size). The following applies: MDA-kb2 AR-luc cells, MMTV luciferase, 16 h, stronger effect = higher value. The essentials:
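MDA-kb2 breast carcinoma cells carrying MMTV-luciferase (responsive to AR and GR), plated 5 h then treated 16 h with compounds at 37C, 0% CO2. Read-out was ONE-Glo luminescence after 30 min at room temperature.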

Experiment [16] shares this target. Kind of experiment: qHTS assay to identify small molecule antagonists of the androgen receptor (AR) signaling pathway using the MDA cell line (AID 743042; further: nearly all actives have a fitted effect of over 55% in size). The gist of the method:
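MDA-kb2 breast carcinoma cells carrying MMTV-luciferase (AR/GR responsive) were co-treated with compounds and the agonist R1881 for 16 h at 37C. Inhibition read as ONE-Glo luminescence; CellTiter-Fluor fluorescence measured in parallel for cytotoxicity.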

Experiment [17] relates to thyroid hormone receptor (rat, GH3 cells). Kind of experiment: qHTS assay to identify small molecule agonists of the thyroid receptor (TR) signaling pathway (AID 743066; calls by dose curve).
In experiment [18] the target is Androgen receptor (Homo sapiens) (UniProt P10275). Kind of experiment: qHTS assay to identify small molecule agonists of the androgen receptor (AR) signaling pathway (AID 743036; active means well fitted activation curve with a large enough effect in the signal ratio in the repeat runs, with a control signal flat, not every such curve was filed as active; inconclusive means weak or mixed curves, or effect the other way; inactive means no such curve, though single readings can be large or run the other way; the % refers to the signal ratio). The essentials:
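HEK293 cells stably carrying a UAS-driven beta-lactamase reporter (GeneBLAzer AR-UAS-bla-GripTite) were plated at 2,000 cells/well, rested 4 h at 37C, then exposed to compounds in DMSO for 16 h. LiveBLAzer B/G FRET substrate was added for 2 h at room temperature; fluorescence read.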

Experiment [19] can be described thus: qHTS assay to identify small molecule antagonists of the thyroid receptor (TR) signaling pathway (AID 743065). Further: nearly all actives have a fitted effect of over 55% in size. Further: potency means the concentration at half of the fitted maximal effect. The gist of the method:
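GH3.TRE-Luc rat pituitary cells (two TREs driving luciferase) were dosed with compound, then stimulated with 1 nM T3 (final) for 23.5 h at 37 C. ONE-Glo luminescence was the read-out, with CellTiter-Fluor fluorescence as the cytotoxicity counter-screen.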
On the % scale 0 is the no-effect control and ±100 the full control effect.

Chain of Androgen receptor (Homo sapiens) (P10275 whole entry, looked up): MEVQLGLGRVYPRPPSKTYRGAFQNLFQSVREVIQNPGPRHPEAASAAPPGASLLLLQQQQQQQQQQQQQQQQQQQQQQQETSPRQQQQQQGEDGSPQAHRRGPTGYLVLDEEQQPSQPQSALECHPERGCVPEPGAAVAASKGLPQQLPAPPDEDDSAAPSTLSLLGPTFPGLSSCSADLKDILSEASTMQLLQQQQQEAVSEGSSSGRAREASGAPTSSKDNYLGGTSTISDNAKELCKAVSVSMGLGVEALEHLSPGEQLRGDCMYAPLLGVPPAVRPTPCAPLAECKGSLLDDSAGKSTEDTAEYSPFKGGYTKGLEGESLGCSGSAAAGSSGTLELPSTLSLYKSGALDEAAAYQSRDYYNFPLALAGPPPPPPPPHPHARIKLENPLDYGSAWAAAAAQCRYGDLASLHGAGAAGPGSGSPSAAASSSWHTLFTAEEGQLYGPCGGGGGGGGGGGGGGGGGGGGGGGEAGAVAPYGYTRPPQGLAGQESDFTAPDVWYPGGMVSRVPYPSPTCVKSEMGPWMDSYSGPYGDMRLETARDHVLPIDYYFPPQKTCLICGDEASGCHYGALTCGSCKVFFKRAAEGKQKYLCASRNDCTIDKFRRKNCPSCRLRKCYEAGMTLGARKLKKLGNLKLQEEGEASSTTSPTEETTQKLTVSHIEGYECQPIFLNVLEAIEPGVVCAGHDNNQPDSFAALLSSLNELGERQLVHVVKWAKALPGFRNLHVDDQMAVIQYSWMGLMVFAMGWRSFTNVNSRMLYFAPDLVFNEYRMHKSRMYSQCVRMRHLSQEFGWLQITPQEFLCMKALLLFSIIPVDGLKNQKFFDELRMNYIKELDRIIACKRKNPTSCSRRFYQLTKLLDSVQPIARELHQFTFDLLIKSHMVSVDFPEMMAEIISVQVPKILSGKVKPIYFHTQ

Consider `CC(C)(C#N)N=NC(C)(C)C#N`, for which the Potency entry in [1], in experiment [2], in [3], in experiment [4], in experiment [5] and in experiment [6] was “inactive” throughout. Moreover, the Potency result in experiment [7], in experiment [8], in experiment [9], in experiment [10], in experiment [11] and in experiment [12] was “inactive” in each case. The Potency entry (in experiment [13]; with Aromatase (Homo sapiens)) was “inactive” throughout.
In the case of `O=C(O)c1nn(Cc2ccc(Cl)cc2Cl)c2ccccc12`, the Potency entry in [1], in [2], in experiment [3], in [4], in experiment [5] and in [14] was “inactive” in each case. Also, the Potency entry in [16], in experiment [7], in [17], in experiment [8], in [9] and in experiment [12] was “inactive” throughout. Besides, the Potency result (in experiment [13]; with Aromatase (Homo sapiens)) was “inactive” in each case. The activity change in experiment [15] (at 70.3 µM (top of the series)) was 1.75% (inactive) and 0.87% (inactive). Moreover, the Potency was 95.2 nM [inconclusive] (active) and inactive in experiment [10]; 6.68 µM (active) and inactive in experiment [11].
With `C=CC(Cl)CCl` (centres undefined), the Potency result in experiment [2], in [3], in experiment [4], in experiment [5], in experiment [14] and in experiment [18] was “inactive” in each case. Moreover, the Potency result in experiment [6], in experiment [16], in experiment [7], in experiment [19], in [17] and in [9] was “inactive” each time. The Potency entry (in experiment [13]; with Aromatase (Homo sapiens)) was “inactive” in each case. The activity change in experiment [15] (at 95 µM (top of the series)) is -0.5% (inactive) and 0.488% (inactive).
As to `CC(C)COC(=O)c1ccccc1C(=O)OCC(C)C`, the Potency entry in experiment [1], in [5], in experiment [6], in experiment [7], in [17] and in [8] was “inactive” throughout. Also, the Potency entry (in experiment [9]; in experiment [12]; in experiment [13]; with Aromatase (Homo sapiens)) was “inactive” throughout. Further, the Potency in experiment [2] was 27.3 µM (active); in experiment [4], 48.6 µM (active); in [10], 13.8 nM [inconclusive] (active) and inactive; in experiment [11], 21.7 µM (active).
Turning to `O=C1C(Cl)=C(Cl)C(=O)c2ccccc21`, the Potency in [1] was 21.9 µM (active) and 19.5 µM (active); in experiment [2] it was 2.18 µM (active) and 486 nM (active); in experiment [3] it was 972 nM (active) and 969 nM (active); in experiment [4], 2.18 µM (active) and 545 nM (active); in experiment [5], 4.91 µM (active) and 7.76 µM (active); in experiment [7] it was 30.7 µM (active) and 5.45 µM (active). The Potency in experiment [19] was 3.07 µM (active) and 3.44 µM (active); in experiment [9], 43.8 µM (active) and 54.9 µM (active); in experiment [12] it was 30.7 µM (active) and 54.5 µM (active); with Aromatase (Homo sapiens) it was 2.18 µM (active) and 3.86 µM (active). The Potency result in experiment [17] and in experiment [13] was “inactive” throughout.
`CS(=O)(=O)NC(=O)c1cc(Oc2ccc(C(F)(F)F)cc2Cl)ccc1[N+](=O)[O-]`: the Potency result in [1], in experiment [2], in [3], in experiment [4], in experiment [5] and in experiment [7] was “inactive” throughout. The Potency result (in experiment [17]; in experiment [9]; in experiment [13]; with Aromatase (Homo sapiens)) was “inactive” in each case.
`O=C1CCCO1`: the Potency entry in [2], in [3], in experiment [4], in experiment [5], in [14] and in experiment [18] was “inactive” each time. Moreover, the Potency result in experiment [6], in experiment [16], in experiment [7], in experiment [19], in [17] and in experiment [9] was “inactive” throughout. Moreover, the Potency entry (in experiment [13]; with Aromatase (Homo sapiens)) was “inactive” in each case. Further, the activity change in experiment [15] (at 70.3 µM (top of the series)) was -2.47% (inactive) and -0.181% (inactive).
`CC(C)CON=O`: the Potency result in experiment [1], in [2], in experiment [3], in experiment [4], in experiment [5] and in [7] was “inactive” each time. Moreover, the Potency entry in [8], in experiment [9], in experiment [10], in experiment [11], in experiment [12] and in experiment [13] was “inactive” each time. In addition, the Potency result with Aromatase (Homo sapiens) is “inactive”.
As for `Cc1cccc(N=Nc2ccc(N(C)C)cc2)c1`, the Potency entry in experiment [1], in experiment [5], in [6], in experiment [7], in [19] and in experiment [17] was “inactive” each time. Moreover, the Potency result (in experiment [8]; in experiment [9]; in experiment [10]; in the experiment with Aromatase (Homo sapiens)) was “inactive” throughout. Further, the Potency entry is “inactive and 27.3 µM (active)” in [3]; “inactive and 27.3 µM (active)” in [4]; 139 nM (active) and 864 nM (active) in experiment [11]; 31.2 µM (active) and 27.3 µM (active) in experiment [13].
Regarding `ClCC(Cl)CCl`, the Potency entry in experiment [1], in [2], in [3], in experiment [4], in [5] and in experiment [7] was “inactive” each time. Moreover, the Potency result in experiment [17], in experiment [9] and in experiment [13] was “inactive” throughout.
With `CCCCC(C#N)(Cn1cncn1)c1ccc(Cl)cc1` (centres undefined), the Potency entry in experiment [1], in [5], in [7], in [17], in experiment [8] and in experiment [9] was “inactive” throughout. Moreover, the Potency entry in experiment [10], in experiment [11] and in experiment [13] was “inactive” in each case. The Potency in experiment [2] was 61.1 µM (active); in experiment [3], 60.9 µM (active) and 19.3 µM (active); in experiment [4] it was 60.9 µM (active); in experiment [12], 30.5 µM (active) and 61.1 µM (active); with Aromatase (Homo sapiens) it was 4.84 µM (active) and 3.86 µM (active).
Consider `O=[N+]([O-])/N=C1\NCCN1Cc1ccc(Cl)nc1`, for which the Potency result in [2], in experiment [5], in experiment [14], in [18], in [6] and in [16] was “inactive” in each case. The Potency result in experiment [7], in [17], in [8], in [9], in [10] and in experiment [11] was “inactive” throughout. Besides, the Potency result (in experiment [12]; in experiment [13]; with Aromatase (Homo sapiens)) was “inactive” throughout. For the same compound, the Potency result in experiment [3] is “inactive and 8.41 µM (active)”; in experiment [4], “inactive and 5.31 µM (active)”. Moreover, in experiment [15] (at 70.3 µM (top of the series)), the activity change was 0.161% (inactive) and 4.01% (inactive) and 0.695% (inactive).
Take `Cc1ccc(N=CN(C)C=Nc2ccc(C)cc2C)c(C)c1`: the Potency result in [1], in experiment [5], in [17], in [8], in experiment [9] and in [10] was “inactive” throughout. Besides, the Potency result (in experiment [11]; in [12]; in experiment [13]; with Aromatase (Homo sapiens)) was “inactive” throughout. Besides, the Potency entry in experiment [2] was “inactive and 30.6 µM (active)”; in [3] it was “inactive and 38.5 µM (active)”; in [4] it was “inactive and 30.6 µM (active)”; in experiment [7], “inactive and 48.5 µM (active)”.
